This test has as its target Hexokinase HKDC1 (Homo sapiens) (UniProt Q2TB90). In words: HKDC1 hexokinase inhibitors, confirmation, biochemical, single concentration (AID 504710). The note with it: recombinant HKDC1, G6PDH/diaphorase/resazurin fluorescence; at 20 µM; hits give high values.

A number with no mark means an inactive call. The source made the active and inactive calls.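 The calls were made as follows: active = inhibition reaching about 16% in any single replicate (limit read from the data); inactive = the rest.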

Chain of Hexokinase HKDC1 (Homo sapiens) (Q2TB90 whole entry, looked up): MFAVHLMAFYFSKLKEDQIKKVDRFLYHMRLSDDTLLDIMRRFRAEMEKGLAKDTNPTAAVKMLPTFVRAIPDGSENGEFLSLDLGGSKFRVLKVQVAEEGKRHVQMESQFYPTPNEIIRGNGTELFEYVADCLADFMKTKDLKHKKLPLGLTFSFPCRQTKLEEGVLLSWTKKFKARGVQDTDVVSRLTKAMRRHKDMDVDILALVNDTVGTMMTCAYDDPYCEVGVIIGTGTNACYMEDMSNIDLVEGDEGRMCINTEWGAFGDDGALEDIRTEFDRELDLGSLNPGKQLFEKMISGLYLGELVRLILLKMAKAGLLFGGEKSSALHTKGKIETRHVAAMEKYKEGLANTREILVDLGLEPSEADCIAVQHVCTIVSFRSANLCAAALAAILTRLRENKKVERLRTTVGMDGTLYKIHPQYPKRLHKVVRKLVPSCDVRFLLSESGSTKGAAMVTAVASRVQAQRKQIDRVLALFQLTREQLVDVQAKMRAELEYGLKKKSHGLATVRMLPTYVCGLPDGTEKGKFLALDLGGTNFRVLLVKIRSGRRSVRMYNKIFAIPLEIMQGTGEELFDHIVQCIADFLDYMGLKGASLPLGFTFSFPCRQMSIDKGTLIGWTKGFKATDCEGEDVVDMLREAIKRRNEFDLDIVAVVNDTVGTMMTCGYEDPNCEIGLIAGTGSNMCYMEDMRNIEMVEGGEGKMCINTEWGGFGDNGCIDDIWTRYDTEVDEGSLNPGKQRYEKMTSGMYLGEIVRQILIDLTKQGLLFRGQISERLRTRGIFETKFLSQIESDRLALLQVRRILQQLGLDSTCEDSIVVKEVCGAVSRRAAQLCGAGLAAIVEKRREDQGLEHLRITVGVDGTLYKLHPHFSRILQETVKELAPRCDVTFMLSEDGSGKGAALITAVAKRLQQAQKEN

Turning to `CCc1nc2sc3c(=O)[nH]cnc3c2c2c1CSC(C)(C)C2`, the inhibition was 30.5% (active).
The figure for `CCOC(=O)c1c(C)[nH]c(C2=NNC(=Nc3ccc(OCC)cc3)SC2)c1C` is -122%; for `COc1ccc(OC)c2[nH]c(=O)c(CCNC(=O)c3cc4ccccc4o3)cc12` it is 59.6% (active); for `C=CCN1C=C2C(=O)C(C)(OC(=O)CCC(=O)OC)C(=O)C(Br)=C2C=C1c1ccc(OC)cc1` (configuration not stated) it is 57.5% (active).
Consider `COc1ccc(NC(=O)CSc2ccc(-c3ccco3)nn2)cc1OC`, for which the inhibition was 44% (active).
The figure for `O=[N+]([O-])c1ccc(Sc2nc3ccccc3o2)c([N+](=O)[O-])c1` is 30.4% (active); for `Cc1nc([N+](=O)[O-])c(Br)n1Cc1ccc(Cl)c(Cl)c1` it is 53.8% (active); for `N#C/C(=C(/O)CCl)c1nc2c(s1)CCc1ccccc1-2` it is 46.1% (active).
With `Cc1nc2c(c(=O)c3ccccc3n2C)c(=O)n1-c1ccc(F)cc1`, the inhibition was 52.9% (active).
The figure for `O=c1[nH]c2ccccc2n2c(-c3ccccc3)nnc12` is 58.5% (active); for `CC1(C)C(=O)Nc2ccccc2N1C(=O)COC(=O)c1cc(Cl)cc(Cl)c1` it is -50.1%; for `COc1ccccc1C1=NNC(=Nc2cccc(S(=O)(=O)N(C)C)c2)SC1` it is -177%.
On to `CC12CCC(C(=O)N/N=C/c3ccc(O)cc3O)(OC1=O)C2(C)C` (configuration not stated), for which the inhibition was -34.9%.
The figure for `Nc1ccc(S(=O)(=O)c2cc(O)c3ccccc3c2O)cc1` is 68.7% (active); for `O=C1C(SCCO)=C(SCCO)C(=O)c2ccccc21` it is 84.1% (active).
Take `N#Cc1ccc(CSc2nnc(NC(=O)c3ccc4ncsc4c3)s2)cc1`: the inhibition is 40.7% (active).
As to `Cc1cccc2c(N=NC(=O)c3ccc(NS(=O)(=O)c4cccs4)cc3)c(O)[nH]c12`, the inhibition was 63.2% (active).

Source of the values: PubChem BioAssay AID504710 (Sanford-Burnham Center for Chemical Genomics, 2011).
